An excerpt weighted towards active compounds, which were near 4.1% of everything screened.
ABHD5 PLIN5 PPI: blocks binding of human ABHD5 to perilipin-5 | Split G. princeps luciferase complementation, luminescence, 4 h | inhibition, % at 4 µM | 0.78% of 360,000 active | AID 602281;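 active means inhibition above the mean inhibition across every tested compound plus 3 SD, cut at about 22% in these data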;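 further: 0% = DMSO only wells and the 100% control is not disclosed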
LEDGF integ inh: blocks HIV-1 LEDGF/p75-dependent DNA integration | TR-FRET IN-LEDGF/p75 DNA integration, Eu/Cy5 | inhibition, % at 3.7 µM | 0.64% of 370,000 active | AID 743269;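 active means inhibition above the screen-wide mean plus 3 SD, cut at about 13% in these data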;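 further: signal is the Cy5 over europium emission ratio at 671 and 618 nm; 0% = plate median of compound wells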
UHRF1 MBD2 ctr: UHRF1 methyl-DNA binding inhibition; Q96T88; UHRF1 binding to methylated oligo, TR-FRET; inhibition, % at 4.4 µM; 0.75% of 370,000 active; AID 687016; in the data active means inhibition above about 21%;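 further: UHRF1 SRA domain binding a hemimethylated CpG hairpin DNA probe; 0% = median of test compound wells and 100% = reference inhibitor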
rCAG RNA binder: molecules binding r(CAG) RNA repeats | r(CAG) RNA repeat, TO-PRO-1 dye displacement fluorescence | inhibition, % at 3 µM | 1.3% of 370,000 active | AID 651821;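 active means inhibition above the plate cutoff, the mean of all test compounds on that plate plus 3 SD, cut at about 35% in these data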;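 further: 0% = DMSO alone and 100% = 100 µM mitoxantrone as full dye displacement; higher means more dye released from RNA so lower well fluorescence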
MBD2 DNA inh: blocks human MBD2 binding to methylated DNA | Q9UBB5 | TR-FRET, MBD2 binding to methylated oligonucleotide | inhibition, % at 4.4 µM | 0.31% of 370,000 active; in the data active means inhibition above about 13%
Target sequence (Q9UBB5 whole entry, looked up): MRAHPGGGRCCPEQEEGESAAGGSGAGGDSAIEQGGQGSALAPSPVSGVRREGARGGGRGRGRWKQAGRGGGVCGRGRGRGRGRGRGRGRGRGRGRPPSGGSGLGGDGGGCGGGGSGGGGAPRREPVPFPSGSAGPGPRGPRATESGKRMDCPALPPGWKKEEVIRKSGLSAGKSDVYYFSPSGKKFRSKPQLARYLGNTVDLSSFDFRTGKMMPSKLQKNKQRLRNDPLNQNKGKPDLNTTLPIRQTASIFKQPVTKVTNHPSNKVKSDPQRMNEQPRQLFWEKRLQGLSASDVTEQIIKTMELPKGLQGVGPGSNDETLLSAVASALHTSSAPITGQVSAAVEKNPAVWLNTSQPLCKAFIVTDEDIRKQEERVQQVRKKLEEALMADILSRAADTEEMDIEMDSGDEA
PRMT1 inh: PRMT1 (human) inhibition, primary screen | Q99873 | recombinant PRMT1, activity-based probe fluorescence polarization | inhibition, % at 2.79 µM | 1.3% of 370,000 active;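 active means inhibition above about 21% made by adding two undisclosed values, limit read from the data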
ABHD5-PLIN5 conf: confirmation of human ABHD5-PLIN5 interaction inhibitors. shares compounds with ABHD5 PLIN5 PPI. inhibition, % at 4 µM. biochemical ABHD5-PLIN5 interaction, luminescence. 67% of 2,200 active; in the data active means inhibition above about 23%;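 further: 0% = DMSO vehicle wells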
HNF4 split-luc: active in HNF4 split-luciferase counter-screen for ABHD5-PLIN5 inhibitors | shares compounds with ABHD5 PLIN5 PPI | 77% of 2,200 active | AID 651674 | inhibition, % at 4 µM | HNF4 dimerization, luminescence, biochemical;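 active means mean inhibition across replicate wells exceeding the computed hit threshold, cut at about 13% in these data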;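 further: light from luciferase halves that rejoin when HNF4 fusion proteins dimerize; 0% = DMSO only wells and the 100% control is not given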
* = called active by the depositor; i = inactive; · = not tested or not shown.

SMILES | ABHD5 PLIN5 PPI | LEDGF integ inh | UHRF1 MBD2 ctr | rCAG RNA binder | MBD2 DNA inh | PRMT1 inh | ABHD5-PLIN5 conf | HNF4 split-luc
Fc1cccc(Cc2c(-c3ccco3)nc3ccc(Cl)cn23)c1 | 74.9* | · | · | · | · | · | 20.6 | 52.5*
Clc1ccc2nc(-c3ccco3)c(Cc3ccccc3)n2c1 | 55.1* | 6.2 | 15.8 | 20.8 | 5.8 | 24.3* | 57.6* | 72.4*
CCOC(=O)C(=Cc1ccc(-n2cncn2)cc1)C(=O)OCC | 43.1* | -4.3 | 0.7 | -7.5 | 5.1 | 14.0 | 81.4* | 94.0*
C=Cc1ccc(C(=O)N2CCC(n3nnc4ncccc43)CC2)cc1 | · | -0.2 | 0.6 | -0.7 | 3.2 | -4.3 | · | ·
O=C(/C=C/c1ccncc1)c1ccc2c(c1)OCCO2 | 59.5* | -0.1 | -3.2 | 0.5 | -2.3 | 5.4 | 77.7* | 74.2*
O=C(/C=C/c1cccc(Br)c1)c1ccc2c(c1)OCO2 | 32.9* | 1.7 | -2.0 | 3.9 | 2.6 | -0.5 | 74.4* | 62.7*
Oc1ccc(-c2nn[nH]n2)c2cccnc12 | · | -5.4 | -0.2 | · | 0.6 | 5.9 | · | ·
COC(=O)[C@]12C[C@H](CC(=O)N3CCN(C(=O)c4ccco4)CC3)C(=O)N(CCC3=CCCCC3)C1=C[C@H](C(C)(C)C)O[C@@H]2C | · | 0.3 | -0.4 | 1.5 | 5.7 | 1.3 | · | ·
CN(C)c1ccc(/C=C/c2ccc3ccccc3[n+]2C)cc1 | 29.4* | -10.5 | -19.7 | 19.3 | -8.1 | 0.6 | 22.7* | 29.8*
O=S1(=O)c2ccc(Br)cc2OC[C@H](Cc2ccccc2)N1Cc1cn(Cc2ccc(C(F)(F)F)cc2)nn1 | · | 0.5 | -1.3 | 2.7 | 0.4 | -1.8 | · | ·
CCOC(=O)C1=C(C(=O)OCC)C2N(Cc3ccc(Br)cc3)c3ccccc3[C@@]23C[C@@H](C(=O)OC)N(S(=O)(=O)c2cccs2)C3=N1 (some centres not stated) | · | -4.4 | 1.6 | 11.0 | 2.4 | 0.6 | · | ·
Nc1nsc2ccccc12 | 45.3* | -3.5 | -0.5 | 0.2 | 0.2 | 2.5 | 56.6* | 64.3*
O=C(C1CCCN(C2CC(=O)N(c3ccc(F)cc3)C2=O)C1)N1CCCC1 (configuration not stated) | 5.1 | 1.8 | -0.6 | -0.9 | -2.9 | 15.5 | · | ·
Cc1ccccc1C(=O)N[C@H](C(=O)N1CCC[C@H]1C(=O)NC1CCCC1)C1CCCCC1 | · | 6.2 | -0.5 | -0.9 | 2.1 | -0.6 | · | ·
CCOc1cc(/C=C2\COc3ccccc3C2=O)ccc1OCC(=O)N(C)C | 60.7* | -3.0 | -1.9 | 2.2 | 1.1 | 2.7 | 77.1* | 69.3*
CC1CCN(CCc2nc3cc(NC(=O)COc4ccc(Cl)cc4)ccc3n2C)CC1 | 23.2* | -2.5 | 3.0 | -8.3 | 0.6 | -0.1 | 8.1 | 4.0
O=C1c2ccccc2NC(c2ccc(-c3ccc(Br)cc3)o2)N1O (configuration not stated) | 1.5 | 0.5 | -1.9 | 12.9 | -3.0 | 0.7 | · | ·
C[C@H]1[C@@H](C(=O)N2CCCC2)Cc2nc3ccccc3nc2C[C@@H]1c1ccccc1 | · | 1.6 | -3.8 | 3.9 | -1.0 | 1.4 | · | ·
CN(Cc1ccccc1)C(=O)OCc1cn(Cc2cccc(F)c2)nn1 | · | 1.4 | -0.4 | -0.1 | 0.2 | 0.1 | · | ·
Cc1ccc(S(=O)(=O)N2[C@@H](c3cccc(Cl)c3)C(C(=O)O)=CC[C@H]2c2cccc(Cl)c2)cc1 | -1.1 | 2.6 | -0.1 | 8.7 | -2.5 | -0.2 | · | ·
CN(Cc1ccccc1)C(=O)OCc1cn(Cc2ccccc2Cl)nn1 | · | 0.1 | 1.2 | -1.2 | -6.7 | -8.6 | · | ·
CCN1/C(=C/C=C/c2oc3ccc(-c4ccccc4)cc3[n+]2CC)Oc2ccc(-c3ccccc3)cc21 | 37.1* | -0.7 | -49.2 | i | -10.2 | -13.7 | 92.1* | 59.9*
CC(NC(=O)/C=C/c1ccco1)c1nc2ccccc2n1Cc1cccc(Cl)c1 (configuration not stated) | 25.7* | -0.9 | -0.3 | -0.6 | 0.1 | 6.2 | 36.9* | 58.3*
COc1ccc(/C=C\C(=O)c2c(O)ccc3c(C)cc(=O)oc23)cc1OC | 49.8* | 3.0 | -1.6 | 19.0 | -4.9 | 3.4 | 74.0* | 60.9*
C[C@@H]1CNCCN1c1ccc(N2CCS(=O)(=O)CC2)c(C#N)c1 | · | 3.5 | -1.5 | 4.3 | -2.7 | -2.5 | · | ·
